From PMC7862700, “An all-to-all approach to the identification of sequence-specific readers for epigenetic DNA modifications on cytosine” come the findings set out here.

What all share (test): DAPPL (digital affinity profiling via proximity ligation, sequencing); 10 mM Tris-HCl pH 7.5, 50 mM NaCl, 1 mM DTT, 4% glycerol, room temperature, 30 min; GST-TFs on glutathione beads, 16-mer random dsDNA library, 0.1% formaldehyde crosslink after washing; high values mean tight binding
The target of assay [1] is T1, FLI1 (Homo sapiens, UniProt Q01543 1-452).
T1 sequence: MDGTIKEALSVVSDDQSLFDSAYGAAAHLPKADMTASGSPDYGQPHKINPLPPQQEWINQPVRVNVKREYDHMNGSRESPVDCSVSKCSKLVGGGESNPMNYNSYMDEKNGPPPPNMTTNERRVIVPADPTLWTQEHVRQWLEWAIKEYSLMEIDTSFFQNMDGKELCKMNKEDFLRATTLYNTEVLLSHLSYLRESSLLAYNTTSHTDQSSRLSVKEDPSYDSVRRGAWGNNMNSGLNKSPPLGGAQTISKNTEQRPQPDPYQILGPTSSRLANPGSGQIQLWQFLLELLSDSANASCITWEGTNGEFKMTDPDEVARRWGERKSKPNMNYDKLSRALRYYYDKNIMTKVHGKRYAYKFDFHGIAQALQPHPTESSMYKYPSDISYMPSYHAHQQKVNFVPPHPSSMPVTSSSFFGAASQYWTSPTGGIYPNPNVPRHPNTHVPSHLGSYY
To be noted: protein: recombinant; tags: N-terminal GST; dsDNA, one strand shown. An outline of the steps:
(§1)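 The binding signal reported is, for every hexamer, its read frequency for a factor over its read frequency for the tag-only sample. Reads came from pools of yeast-expressed, GST-fused human transcription factors on glutathione beads, barcoded with DNA and mixed with that sample, which were incubated with 200 nmole of a random double-stranded 16-mer DNA library in Tris/NaCl/DTT/glycerol buffer at room temperature for 30 min. After washing, the pools were crosslinked with 0.1% formaldehyde, proximity-ligated with BsaI/T4 ligase for 1 h at 37 °C, PCR-amplified and sequenced on an Illumina NextSeq500.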

Assay [2] concerns the target T2, ELK1 (Homo sapiens, UniProt P19419 1-428).
T2 sequence: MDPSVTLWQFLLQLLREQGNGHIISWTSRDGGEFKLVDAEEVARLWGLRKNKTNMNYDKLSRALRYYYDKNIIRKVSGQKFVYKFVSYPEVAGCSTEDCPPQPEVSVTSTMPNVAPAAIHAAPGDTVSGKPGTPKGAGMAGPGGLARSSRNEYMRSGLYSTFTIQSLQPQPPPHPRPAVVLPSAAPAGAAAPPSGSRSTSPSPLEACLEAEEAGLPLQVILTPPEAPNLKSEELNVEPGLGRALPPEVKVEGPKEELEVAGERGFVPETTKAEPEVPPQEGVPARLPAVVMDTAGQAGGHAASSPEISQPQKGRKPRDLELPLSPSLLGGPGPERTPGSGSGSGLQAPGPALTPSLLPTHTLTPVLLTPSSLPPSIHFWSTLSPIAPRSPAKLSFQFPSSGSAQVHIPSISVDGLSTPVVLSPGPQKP
To be noted: protein: recombinant; tags: N-terminal GST; dsDNA, one strand shown. The essentials:
as §1

The target of assay [3] is T3, GABPA (Homo sapiens, UniProt Q06546 1-454).
T3 sequence: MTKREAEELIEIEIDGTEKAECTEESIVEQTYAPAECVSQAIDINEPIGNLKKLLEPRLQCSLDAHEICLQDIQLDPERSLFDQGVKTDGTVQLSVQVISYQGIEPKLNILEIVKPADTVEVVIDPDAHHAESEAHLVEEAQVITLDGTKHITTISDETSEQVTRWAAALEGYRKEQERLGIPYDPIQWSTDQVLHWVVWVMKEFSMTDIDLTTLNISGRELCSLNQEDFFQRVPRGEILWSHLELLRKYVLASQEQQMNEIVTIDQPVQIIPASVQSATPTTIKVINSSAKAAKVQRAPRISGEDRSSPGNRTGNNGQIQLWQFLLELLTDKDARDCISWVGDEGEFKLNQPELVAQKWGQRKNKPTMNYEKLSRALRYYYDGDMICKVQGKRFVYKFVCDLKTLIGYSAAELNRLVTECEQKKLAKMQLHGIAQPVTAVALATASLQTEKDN
To be noted: protein: recombinant; tags: N-terminal GST; dsDNA, one strand shown. The essentials:
as §1

The target in assay [4] is T4, ERG (Homo sapiens, UniProt P11308 1-479).
T4 sequence: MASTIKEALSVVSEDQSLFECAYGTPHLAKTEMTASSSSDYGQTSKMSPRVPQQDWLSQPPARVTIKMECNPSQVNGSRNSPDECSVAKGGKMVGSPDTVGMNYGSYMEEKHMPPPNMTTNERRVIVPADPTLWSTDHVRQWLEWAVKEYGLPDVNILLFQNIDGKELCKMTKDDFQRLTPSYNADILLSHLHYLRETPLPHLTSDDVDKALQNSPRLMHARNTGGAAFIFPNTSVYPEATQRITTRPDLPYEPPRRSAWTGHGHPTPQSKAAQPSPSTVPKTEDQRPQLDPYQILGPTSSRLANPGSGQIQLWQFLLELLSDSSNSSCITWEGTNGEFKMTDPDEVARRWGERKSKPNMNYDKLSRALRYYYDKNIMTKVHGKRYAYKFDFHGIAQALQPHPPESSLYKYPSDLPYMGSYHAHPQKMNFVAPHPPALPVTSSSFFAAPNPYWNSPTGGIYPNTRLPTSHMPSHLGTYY
To be noted: protein: recombinant; tags: N-terminal GST; dsDNA, one strand shown. An outline of the steps: as §1

Assay [5] has as its target ELF1 (Homo sapiens, UniProt P32519 1-619). To be noted: protein: recombinant; tags: N-terminal GST; dsDNA, one strand shown. An outline of the steps: as §1
The target in assay [6] is T5, EHF (Homo sapiens, UniProt Q9NZC4 1-300).
T5 sequence: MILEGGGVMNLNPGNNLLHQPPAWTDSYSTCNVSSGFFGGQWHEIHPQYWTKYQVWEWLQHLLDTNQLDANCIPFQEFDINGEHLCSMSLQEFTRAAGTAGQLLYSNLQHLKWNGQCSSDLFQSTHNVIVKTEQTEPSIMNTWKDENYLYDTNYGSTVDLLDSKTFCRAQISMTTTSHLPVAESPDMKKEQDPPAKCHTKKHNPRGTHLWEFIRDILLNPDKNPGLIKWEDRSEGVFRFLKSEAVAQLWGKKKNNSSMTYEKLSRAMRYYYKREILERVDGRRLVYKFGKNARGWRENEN
To be noted: protein: recombinant; tags: N-terminal GST; dsDNA, one strand shown. An outline of the steps:
as §1

The target of assay [7] is SPI1 (Homo sapiens, UniProt P17947 1-270). To be noted: protein: recombinant; tags: N-terminal GST; dsDNA, one strand shown. The essentials:
as §1

For assay [8], the target named is SPIB (Homo sapiens, UniProt Q01892 1-262). To be noted: protein: recombinant; tags: N-terminal GST; dsDNA, one strand shown. An outline of the steps:
as §1

Assay [9] addresses T6, ELK3 (Homo sapiens, UniProt P41970 1-407).
T6 sequence: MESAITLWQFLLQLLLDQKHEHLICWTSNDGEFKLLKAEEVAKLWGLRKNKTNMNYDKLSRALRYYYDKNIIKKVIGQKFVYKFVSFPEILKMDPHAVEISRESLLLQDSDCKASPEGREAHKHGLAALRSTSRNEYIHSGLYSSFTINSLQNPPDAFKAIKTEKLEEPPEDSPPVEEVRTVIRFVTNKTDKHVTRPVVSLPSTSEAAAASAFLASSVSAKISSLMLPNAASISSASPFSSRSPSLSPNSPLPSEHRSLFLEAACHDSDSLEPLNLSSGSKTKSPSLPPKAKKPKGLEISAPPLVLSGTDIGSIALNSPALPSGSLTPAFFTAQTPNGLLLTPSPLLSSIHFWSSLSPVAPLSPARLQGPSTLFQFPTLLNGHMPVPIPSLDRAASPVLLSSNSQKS
To be noted: protein: recombinant; tags: N-terminal GST; dsDNA, one strand shown. The essentials: as §1

Assay [10] has as its target T7, FEV (Homo sapiens, UniProt Q99581 1-238).
T7 sequence: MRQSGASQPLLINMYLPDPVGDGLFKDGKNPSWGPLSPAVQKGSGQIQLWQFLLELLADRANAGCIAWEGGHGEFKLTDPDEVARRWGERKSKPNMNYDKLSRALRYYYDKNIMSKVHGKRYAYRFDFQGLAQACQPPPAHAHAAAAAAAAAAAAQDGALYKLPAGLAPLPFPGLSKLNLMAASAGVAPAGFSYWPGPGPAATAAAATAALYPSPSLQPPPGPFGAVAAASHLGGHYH
To be noted: protein: recombinant; tags: N-terminal GST; dsDNA, one strand shown. An outline of the steps: as §1

Assay [11] deals with ETV5 (Homo sapiens, UniProt P41161 1-510). To be noted: protein: recombinant; tags: N-terminal GST; dsDNA, one strand shown. The essentials:
as §1

Assay [12] has as its target HSF1 (Homo sapiens, UniProt Q00613 1-529). To be noted: protein: recombinant; tags: N-terminal GST; chain copies: 3; dsDNA, one strand shown. The essentials:
as §1

Assay [13] concerns the target T8, SPIC (Homo sapiens, UniProt Q8N5J4 1-248).
T8 sequence: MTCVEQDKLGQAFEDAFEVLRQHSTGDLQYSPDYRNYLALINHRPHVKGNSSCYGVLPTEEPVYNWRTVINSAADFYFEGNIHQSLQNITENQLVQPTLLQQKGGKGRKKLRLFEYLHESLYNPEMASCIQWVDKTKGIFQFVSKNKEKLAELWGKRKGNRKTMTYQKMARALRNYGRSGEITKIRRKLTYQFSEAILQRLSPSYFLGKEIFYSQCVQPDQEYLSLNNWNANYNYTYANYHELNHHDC
To be noted: protein: recombinant; tags: N-terminal GST; dsDNA, one strand shown. An outline of the steps:
as §1

For assay [14], the target named is ELF4 (Homo sapiens, UniProt Q99607 1-663). To be noted: protein: recombinant; tags: N-terminal GST; dsDNA, one strand shown. An outline of the steps:
as §1

The target in assay [15] is T9, ELK4 (Homo sapiens, UniProt P28324-2 1-405).
T9 sequence: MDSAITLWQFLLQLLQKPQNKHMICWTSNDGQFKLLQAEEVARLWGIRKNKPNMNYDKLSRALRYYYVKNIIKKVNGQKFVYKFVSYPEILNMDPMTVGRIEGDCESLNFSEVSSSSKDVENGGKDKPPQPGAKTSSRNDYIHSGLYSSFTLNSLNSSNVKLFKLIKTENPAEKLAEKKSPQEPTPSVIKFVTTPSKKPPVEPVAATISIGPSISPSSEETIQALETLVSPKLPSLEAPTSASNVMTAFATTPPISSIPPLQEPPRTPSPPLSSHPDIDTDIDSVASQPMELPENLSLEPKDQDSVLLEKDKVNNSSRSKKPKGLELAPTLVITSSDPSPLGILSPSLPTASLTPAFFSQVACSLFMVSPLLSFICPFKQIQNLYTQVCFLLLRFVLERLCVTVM
To be noted: protein: recombinant; tags: N-terminal GST; dsDNA, one strand shown. An outline of the steps:
as §1

For assay [16], the target named is T10, ETV2 (Homo sapiens, UniProt O00321 1-342).
T10 sequence: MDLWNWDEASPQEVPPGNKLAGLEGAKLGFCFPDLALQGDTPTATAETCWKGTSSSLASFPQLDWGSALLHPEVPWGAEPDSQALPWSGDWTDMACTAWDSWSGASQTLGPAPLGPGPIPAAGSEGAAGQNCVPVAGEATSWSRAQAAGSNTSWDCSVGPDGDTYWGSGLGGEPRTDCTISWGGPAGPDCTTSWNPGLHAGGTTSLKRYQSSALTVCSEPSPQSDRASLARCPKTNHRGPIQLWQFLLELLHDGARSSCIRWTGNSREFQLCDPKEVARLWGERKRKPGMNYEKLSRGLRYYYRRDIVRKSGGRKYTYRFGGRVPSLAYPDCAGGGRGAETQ
To be noted: protein: recombinant; tags: N-terminal GST; dsDNA, one strand shown. An outline of the steps:
as §1

The target in assay [17] is T11, ELF3 (Homo sapiens, UniProt P78545 1-371).
T11 sequence: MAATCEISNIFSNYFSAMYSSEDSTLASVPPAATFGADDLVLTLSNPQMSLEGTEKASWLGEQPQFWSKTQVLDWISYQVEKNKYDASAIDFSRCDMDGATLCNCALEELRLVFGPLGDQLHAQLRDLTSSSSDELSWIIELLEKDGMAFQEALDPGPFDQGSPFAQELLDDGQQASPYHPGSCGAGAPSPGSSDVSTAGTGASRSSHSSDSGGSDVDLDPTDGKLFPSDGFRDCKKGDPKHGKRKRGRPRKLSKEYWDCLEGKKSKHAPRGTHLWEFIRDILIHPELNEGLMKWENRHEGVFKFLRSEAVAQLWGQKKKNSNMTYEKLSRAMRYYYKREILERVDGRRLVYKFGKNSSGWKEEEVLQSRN
To be noted: protein: recombinant; tags: N-terminal GST; dsDNA, one strand shown. An outline of the steps:
as §1

Assay [18] concerns the target CRX (Homo sapiens, UniProt O43186 1-299). To be noted: protein: recombinant; tags: N-terminal GST; dsDNA, one strand shown. The essentials: as §1
The target of assay [19] is ETV1 (Homo sapiens, UniProt P50549 1-477). To be noted: protein: recombinant; tags: N-terminal GST; dsDNA, one strand shown. An outline of the steps: as §1
Chain of ETV1 (P50549 whole entry): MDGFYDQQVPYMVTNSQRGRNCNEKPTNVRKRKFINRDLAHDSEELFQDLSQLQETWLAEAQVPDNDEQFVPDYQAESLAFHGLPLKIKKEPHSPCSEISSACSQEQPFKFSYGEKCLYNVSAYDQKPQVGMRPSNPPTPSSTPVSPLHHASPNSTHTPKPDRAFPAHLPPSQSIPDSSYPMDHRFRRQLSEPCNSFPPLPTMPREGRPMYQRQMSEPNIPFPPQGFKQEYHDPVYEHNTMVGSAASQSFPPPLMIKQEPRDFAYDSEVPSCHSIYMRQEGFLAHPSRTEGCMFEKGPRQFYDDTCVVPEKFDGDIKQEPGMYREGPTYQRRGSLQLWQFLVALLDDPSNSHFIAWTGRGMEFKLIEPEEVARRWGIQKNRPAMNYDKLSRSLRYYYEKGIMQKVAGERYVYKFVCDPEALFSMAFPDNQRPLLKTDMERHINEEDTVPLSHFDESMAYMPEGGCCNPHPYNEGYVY

Chain of ELF1 (P32519 whole entry): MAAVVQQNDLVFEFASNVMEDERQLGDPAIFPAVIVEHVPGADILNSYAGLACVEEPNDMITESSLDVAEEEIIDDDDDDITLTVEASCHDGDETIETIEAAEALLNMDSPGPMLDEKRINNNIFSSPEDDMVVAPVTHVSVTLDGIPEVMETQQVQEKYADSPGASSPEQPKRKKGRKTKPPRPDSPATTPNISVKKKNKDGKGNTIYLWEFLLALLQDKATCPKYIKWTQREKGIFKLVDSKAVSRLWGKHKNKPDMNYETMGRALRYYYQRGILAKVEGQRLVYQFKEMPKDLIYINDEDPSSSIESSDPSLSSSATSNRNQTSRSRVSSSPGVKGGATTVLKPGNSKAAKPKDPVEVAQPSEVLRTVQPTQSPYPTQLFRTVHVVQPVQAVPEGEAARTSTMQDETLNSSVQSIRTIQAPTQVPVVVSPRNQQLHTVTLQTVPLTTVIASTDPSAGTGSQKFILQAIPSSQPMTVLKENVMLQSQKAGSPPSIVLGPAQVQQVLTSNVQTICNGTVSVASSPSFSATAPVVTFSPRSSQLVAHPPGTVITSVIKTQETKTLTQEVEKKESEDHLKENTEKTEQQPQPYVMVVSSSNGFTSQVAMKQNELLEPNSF
Chain of ELF4 (Q99607 whole entry): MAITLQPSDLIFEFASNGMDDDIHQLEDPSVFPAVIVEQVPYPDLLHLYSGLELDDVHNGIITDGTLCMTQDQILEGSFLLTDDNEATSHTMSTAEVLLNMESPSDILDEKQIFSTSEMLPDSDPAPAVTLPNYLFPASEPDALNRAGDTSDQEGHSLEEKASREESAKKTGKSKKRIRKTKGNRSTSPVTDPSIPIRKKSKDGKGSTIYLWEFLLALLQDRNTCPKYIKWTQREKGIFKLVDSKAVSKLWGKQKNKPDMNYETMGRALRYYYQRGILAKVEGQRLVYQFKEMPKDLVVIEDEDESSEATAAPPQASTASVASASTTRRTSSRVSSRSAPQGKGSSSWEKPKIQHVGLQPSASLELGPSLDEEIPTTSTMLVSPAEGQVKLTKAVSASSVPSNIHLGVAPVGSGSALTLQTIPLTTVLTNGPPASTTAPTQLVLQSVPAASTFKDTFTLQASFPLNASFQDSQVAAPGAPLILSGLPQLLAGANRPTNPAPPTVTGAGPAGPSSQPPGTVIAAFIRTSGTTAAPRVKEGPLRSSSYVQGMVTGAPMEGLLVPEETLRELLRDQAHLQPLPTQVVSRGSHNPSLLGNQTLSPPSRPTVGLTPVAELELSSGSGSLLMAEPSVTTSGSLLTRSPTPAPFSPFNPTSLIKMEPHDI
Chain of SPIB (Q01892 whole entry): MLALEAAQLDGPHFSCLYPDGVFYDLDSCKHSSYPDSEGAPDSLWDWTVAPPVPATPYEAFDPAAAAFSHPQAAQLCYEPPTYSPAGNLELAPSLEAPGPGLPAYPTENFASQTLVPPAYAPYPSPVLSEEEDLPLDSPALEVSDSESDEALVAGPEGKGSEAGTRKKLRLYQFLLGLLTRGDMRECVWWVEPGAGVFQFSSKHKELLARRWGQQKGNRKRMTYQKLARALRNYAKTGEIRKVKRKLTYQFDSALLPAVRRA
Chain of HSF1 (Q00613 whole entry): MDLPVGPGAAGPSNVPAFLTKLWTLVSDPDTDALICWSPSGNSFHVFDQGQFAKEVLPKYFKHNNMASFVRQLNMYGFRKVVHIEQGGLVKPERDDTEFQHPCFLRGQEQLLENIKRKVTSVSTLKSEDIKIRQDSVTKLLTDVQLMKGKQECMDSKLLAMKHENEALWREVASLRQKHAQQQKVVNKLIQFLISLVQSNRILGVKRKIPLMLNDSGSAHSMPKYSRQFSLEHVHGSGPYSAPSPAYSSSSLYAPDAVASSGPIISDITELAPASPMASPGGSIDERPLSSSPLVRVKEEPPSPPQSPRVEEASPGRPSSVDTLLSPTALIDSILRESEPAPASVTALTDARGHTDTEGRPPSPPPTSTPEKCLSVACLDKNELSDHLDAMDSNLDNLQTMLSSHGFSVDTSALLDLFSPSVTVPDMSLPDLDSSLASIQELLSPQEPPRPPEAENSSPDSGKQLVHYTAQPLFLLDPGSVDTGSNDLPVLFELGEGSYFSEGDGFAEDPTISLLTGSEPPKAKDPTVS
Chain of ETV5 (P41161 whole entry): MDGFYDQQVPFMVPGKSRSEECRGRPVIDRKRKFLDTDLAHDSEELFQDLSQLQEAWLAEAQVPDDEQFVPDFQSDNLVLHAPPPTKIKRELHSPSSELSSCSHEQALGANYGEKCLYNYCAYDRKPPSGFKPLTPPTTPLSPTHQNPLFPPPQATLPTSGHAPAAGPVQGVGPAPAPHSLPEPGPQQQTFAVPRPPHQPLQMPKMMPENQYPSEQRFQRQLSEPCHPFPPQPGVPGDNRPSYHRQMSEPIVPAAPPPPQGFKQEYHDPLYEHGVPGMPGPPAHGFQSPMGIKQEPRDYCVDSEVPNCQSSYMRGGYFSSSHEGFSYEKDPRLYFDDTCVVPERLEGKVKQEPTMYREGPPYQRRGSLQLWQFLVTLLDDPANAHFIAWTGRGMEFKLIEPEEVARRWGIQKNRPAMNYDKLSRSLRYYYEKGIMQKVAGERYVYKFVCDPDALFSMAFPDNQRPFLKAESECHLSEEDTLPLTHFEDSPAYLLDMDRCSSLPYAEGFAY
Chain of CRX (O43186 whole entry): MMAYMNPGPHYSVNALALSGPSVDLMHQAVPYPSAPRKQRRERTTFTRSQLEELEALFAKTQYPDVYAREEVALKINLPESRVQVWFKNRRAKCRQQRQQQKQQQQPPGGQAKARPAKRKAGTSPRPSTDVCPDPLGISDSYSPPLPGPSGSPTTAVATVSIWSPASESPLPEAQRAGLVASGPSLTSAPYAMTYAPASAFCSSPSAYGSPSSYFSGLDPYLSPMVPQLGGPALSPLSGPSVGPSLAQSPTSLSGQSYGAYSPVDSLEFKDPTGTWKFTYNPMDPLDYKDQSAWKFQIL

For TATACC, the binding signal was 1.29 fold enrichment (6-mer frequency, TF over GST control) in assay [1]; 1.31 fold enrichment (6-mer frequency, TF over GST control) in [2]; 1.18 fold enrichment (6-mer frequency, TF over GST control) in assay [3]; 1.2 fold enrichment (6-mer frequency, TF over GST control) in assay [4]; 1.18 fold enrichment (6-mer frequency, TF over GST control) in [5]; 1.21 fold enrichment (6-mer frequency, TF over GST control) in assay [6]. Further, the binding signal in assay [7] is 1.05 fold enrichment (6-mer frequency, TF over GST control); in [8] it was 1.27 fold enrichment (6-mer frequency, TF over GST control); in assay [9], 1.16 fold enrichment (6-mer frequency, TF over GST control); in [10] it was 1.23 fold enrichment (6-mer frequency, TF over GST control); in assay [11], 1.09 fold enrichment (6-mer frequency, TF over GST control); in [12], 1.1 fold enrichment (6-mer frequency, TF over GST control). Besides, the binding signal is 1.14 fold enrichment (6-mer frequency, TF over GST control) in assay [13]; 1.21 fold enrichment (6-mer frequency, TF over GST control) in assay [14]; 1.22 fold enrichment (6-mer frequency, TF over GST control) in assay [15]; 1.15 fold enrichment (6-mer frequency, TF over GST control) in assay [16]; 1.12 fold enrichment (6-mer frequency, TF over GST control) in assay [17]; 1.26 fold enrichment (6-mer frequency, TF over GST control) in [18]. In addition, in assay [19], the binding signal was 1.31 fold enrichment (6-mer frequency, TF over GST control).
